The values that follow come from PubChem BioAssay (NCATS).

Values without a mark were called inactive. Records with an inconclusive call do not appear. Entries that show only a call come without a potency. Active and inactive are the calls of the source. Calls come from the whole dose curve; as a rule, active = well fitted curve in the direction sought with a large enough effect; inconclusive = small, poorly fitted or top-dose-only effect, or another doubt; inactive = no such curve, though single readings can be large; an effect the other way counts as inactive or inconclusive.

Test [1] concerns the target Cytochrome P450 3A4 (Homo sapiens) (UniProt P08684). Kind of test: qHTS Assay for Inhibitors and Substrates of Cytochrome P450 3A4 (AID 884). For activity change, negative = inhibition: series mostly up to about 57 µM. Note: nearly all actives have a fitted effect of over 50% in size. Note: potency is the fitted concentration of half-maximal effect. Put shortly: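 20 nM human CYP3A4 with 25 uM Luciferin-PPXE (at KM) in 200 mM KPO4, preincubated 10 min with compound; NADPH regeneration started a 60 min RT reaction. Luciferin detected by luminescence, normalized to 57 uM ketoconazole as full inhibition.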

Test [2] concerns the target Alpha-galactosidase (Coffea arabica) (UniProt Q42656). Kind of test: Counterscreen for Glucocerebrosidase Inhibitors: qHTS Assay for Coffee Bean alpha-Galactosidase at pH 4.5 (AID 957). Note: series mostly up to about 77 µM. The gist of the method:
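Coffee bean enzyme (2 nM) with 80 uM 4-methylumbelliferyl alpha-D-galactopyranoside in 50 mM citric acid, 0.005% Tween-20, pH 4.5, 20 min at room temperature; compounds 0.7 nM–77 uM. Stopped at pH 10, fluorescence 365/440 nm; AC50 from Hill fits.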
(In general: Counterscreens check selectivity or assay interference.)

Test [3] can be described thus: Confirmation and Secondary Assay for Modulators of Hemoglobin Beta Chain Splicing at IVS2 654 locus (AID 910).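 Note: HeLa cells stably carrying EGFP split by mutant beta-globin IVS2-654 intron; per-well total GFP intensity by laser scanning cytometry after 2-day treatment.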 The gist of the method: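 Readout: per-well total peak green fluorescence (488 nm ex, 500–520 nm em) from objects 5–250 µm, reflecting correct splicing of an EGFP-654 reporter. Compounds were applied for 2 days at 37 °C to overnight-plated HeLa EGFP-654 cells; controls were DMSO and 500 nM IVS2-654 PNA.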

Test [4] is described as follows: Confirmation and Secondary Assay for Modulators of Hemoglobin Beta Chain Splicing at IVS2 705 locus (AID 930).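 Note: HeLa cells stably expressing the EGFP-705 splicing reporter; GFP fluorescence per well restored by corrected splicing of the IVS2-705 intron in EGFP; series mostly up to about 46 µM.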 Put shortly: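 Splice-correction reporter: EGFP cDNA split by beta-globin intron 2 bearing the 705 mutation, stably in HeLa. Compound incubation 2 days, 37C; fluorescent objects 5-250 µm summed per well.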
The target of test [5] is Cytochrome P450 3A4 (Homo sapiens) (UniProt P08684). Kind of test: qHTS Assay for Activators of Cytochrome P450 3A4 (AID 885). Note: nearly all actives have a fitted effect of over 65% in size. Note: potency is the fitted concentration of half-maximal effect. The gist of the method: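 Steps: enzyme/substrate mix dispensed; compound added, 10 min RT; NADPH regeneration solution added, 60 min RT; luciferin detection buffer stops reaction; 20 min later luminescence measured.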
Background: qHTS replaces the single test concentration by a dilution series.

Test [6] has as its target Cytochrome P450 2D6 (Homo sapiens) (UniProt P10635). Kind of test: qHTS Assay for Inhibitors and Substrates of Cytochrome P450 2D6 (AID 891). Note: potency is the fitted concentration of half-maximal effect; nearly all actives have a fitted effect of over 60% in size. The gist of the method: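 Human CYP2D6 (5 nM) with 30 uM Luciferin-ME EGE (at Km) in 100 mM KPO4, compound preincubated 10 min, then NADPH regeneration system for 60 min at room temperature. Luciferin read by luminescence; normalized to 1.43 uM quinidine.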

Test [7] has as its target Cytochrome P450 2C19 (Homo sapiens) (UniProt P33261). Kind of test: qHTS Assay for Inhibitors and Substrates of Cytochrome P450 2C19 (AID 899). Note: potency is the fitted concentration of half-maximal effect; nearly all actives have a fitted effect of over 60% in size. The gist of the method: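 5nM enzyme + 10uM Luciferin-H EGE (=KM), 50mM KPO4; cpd pin-transferred, 10 min 37C; NADPH regen, 60 min 37C; stopped w/ luciferin detection reagent, 20 min; luminescence. Normalized to 57uM ketoconazole (AC100).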

Chain of Cytochrome P450 3A4 (Homo sapiens) (P08684 whole entry, looked up): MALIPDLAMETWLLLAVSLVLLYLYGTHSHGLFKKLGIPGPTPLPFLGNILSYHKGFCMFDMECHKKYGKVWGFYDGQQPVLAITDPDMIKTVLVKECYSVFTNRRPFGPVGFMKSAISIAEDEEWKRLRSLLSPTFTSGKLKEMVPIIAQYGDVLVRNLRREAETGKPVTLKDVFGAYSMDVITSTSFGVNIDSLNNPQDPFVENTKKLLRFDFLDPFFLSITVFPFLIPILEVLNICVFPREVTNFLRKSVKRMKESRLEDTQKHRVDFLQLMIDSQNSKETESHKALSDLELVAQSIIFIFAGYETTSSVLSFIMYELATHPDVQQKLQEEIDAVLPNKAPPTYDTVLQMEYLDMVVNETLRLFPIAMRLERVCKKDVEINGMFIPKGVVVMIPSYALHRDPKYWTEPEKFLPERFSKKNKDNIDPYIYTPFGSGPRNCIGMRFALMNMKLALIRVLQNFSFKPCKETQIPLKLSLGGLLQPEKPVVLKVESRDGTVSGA
Chain of Cytochrome P450 2D6 (Homo sapiens) (P10635 whole entry, looked up): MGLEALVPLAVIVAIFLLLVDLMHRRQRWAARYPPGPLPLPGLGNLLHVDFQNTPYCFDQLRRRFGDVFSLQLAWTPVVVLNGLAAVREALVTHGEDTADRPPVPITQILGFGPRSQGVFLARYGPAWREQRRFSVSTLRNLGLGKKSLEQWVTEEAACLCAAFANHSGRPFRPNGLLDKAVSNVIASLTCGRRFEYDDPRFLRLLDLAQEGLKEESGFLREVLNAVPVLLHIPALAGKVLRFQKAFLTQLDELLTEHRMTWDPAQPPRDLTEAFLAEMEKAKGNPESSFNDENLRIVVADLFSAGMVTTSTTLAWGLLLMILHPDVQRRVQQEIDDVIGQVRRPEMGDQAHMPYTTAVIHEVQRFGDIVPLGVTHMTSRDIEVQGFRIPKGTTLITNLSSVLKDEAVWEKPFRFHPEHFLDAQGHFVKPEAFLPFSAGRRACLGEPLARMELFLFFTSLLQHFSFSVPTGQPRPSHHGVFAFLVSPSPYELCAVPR
Chain of Alpha-galactosidase (Coffea arabica) (Q42656 whole entry, looked up): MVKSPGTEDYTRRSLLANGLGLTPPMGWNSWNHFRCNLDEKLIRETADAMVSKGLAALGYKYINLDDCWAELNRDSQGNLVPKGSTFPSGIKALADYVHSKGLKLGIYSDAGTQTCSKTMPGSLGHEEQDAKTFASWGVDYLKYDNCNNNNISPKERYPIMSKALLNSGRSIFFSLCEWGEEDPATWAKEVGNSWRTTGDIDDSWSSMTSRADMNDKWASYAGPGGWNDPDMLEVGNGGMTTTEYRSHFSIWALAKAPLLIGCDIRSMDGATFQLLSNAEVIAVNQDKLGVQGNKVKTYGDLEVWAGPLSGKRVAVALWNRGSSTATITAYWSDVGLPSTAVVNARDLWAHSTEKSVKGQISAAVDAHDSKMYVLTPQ
Chain of Cytochrome P450 2C19 (Homo sapiens) (P33261 whole entry, looked up): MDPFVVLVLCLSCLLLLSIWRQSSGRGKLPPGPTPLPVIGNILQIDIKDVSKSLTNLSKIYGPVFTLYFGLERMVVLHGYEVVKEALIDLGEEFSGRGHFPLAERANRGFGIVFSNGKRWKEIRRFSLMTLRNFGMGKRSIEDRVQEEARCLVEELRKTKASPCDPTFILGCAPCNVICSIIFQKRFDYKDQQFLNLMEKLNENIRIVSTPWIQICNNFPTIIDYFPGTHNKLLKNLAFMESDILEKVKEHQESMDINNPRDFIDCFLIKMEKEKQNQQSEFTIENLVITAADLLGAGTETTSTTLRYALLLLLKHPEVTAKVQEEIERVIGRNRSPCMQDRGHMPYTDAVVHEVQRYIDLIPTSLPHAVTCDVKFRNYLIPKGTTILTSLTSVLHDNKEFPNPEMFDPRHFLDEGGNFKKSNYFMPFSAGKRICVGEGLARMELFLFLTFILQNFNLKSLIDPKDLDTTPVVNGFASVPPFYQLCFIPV

In the case of `CN1[C@@H]2CC[C@H]1CC(NC(=O)c1nn(C)c3ccccc13)C2` (stereo partly drawn), the Potency entry in test [1] was “inactive”. Besides, in test [2], the outcome was inactive.

Consider `CC(C)=CCCC1(C)C=Cc2c(O)c3c(c(CC=C(C)C)c2O1)OC12C(CC4CC1C(C)(C)OC2(C/C=C(/C)C(=O)O)C4O)C3=O` (stereo not drawn), for which the Potency result in test [1] and in test [3] was “inactive” in each case. Also, in test [4], the outcome was inactive.

As to `CC(=O)[C@]1(O)CC[C@@H]2[C@H]3C[C@@H](C)C4=CC(=O)CC[C@@]4(C)[C@H]3[C@@H](O)C[C@]21C`, in test [5], the activity change, positive = activation is -33% [at 11.4 µM].

With `COc1cc2c(cc1OC)C1C(=O)c3c(O)cc4c(c3OC1CO2)C=CC(C)(C)O4` (stereo not drawn), the Potency in test [1] was 15.8 µM (active). Also, in test [5], the Potency entry was “inactive”.

Regarding `CC1=C(CC[C@H](C)CO)O[C@@H]2C[C@@H]3[C@H]4CC[C@H]5C[C@@H](O)CC[C@]5(C)[C@@H]4CC(=O)[C@@]3(C)[C@@H]12`, the activity change, negative = inhibition in test [1] was 87.6% [at 11.4 µM]. Moreover, the Potency in test [5] is 3.98 µM (active).

`CC1=C2C(=COC(C)C2C)C(=O)C(C(=O)O)=C1O` (stereo not drawn): the Potency in test [1] is 15.8 µM (active). The Potency entry in test [5] is “inactive”.

On to `COc1cc2c(cc1OC)[C@@H]1C(=O)c3ccc4c(c3OC1CO2)CC(C(C)C)O4` (stereo partly drawn), for which the Potency in test [1] was 25.1 µM (active). Further, the Potency result in test [5] and in test [3] was “inactive” throughout. Further, in test [4], the compound was classed as inactive.

`Cc1ccc2oc(-c3ccccc3)cc(=O)c2c1`: the Potency in test [1] is 10 µM (active). The Potency result in test [5] is “inactive”.

In the case of `COC(=O)[C@@H]1C[C@H]2CC[C@H](O)C[C@H]2N1CC1CC1`, the Potency result in test [5] was “inactive”.

Take `CC1(C)C2(Cl)C(Cl)C(Cl)C(Cl)(C(Cl)Cl)C1(Cl)C2Cl` (stereo not drawn): the Potency entry in test [5] is “inactive”.

For `CC(=O)Oc1ccc2c(c1)CCC1C2CC[C@]2(C)C(OC(C)=O)CCC12` (stereo partly drawn), the Potency result in test [5] was “inactive”.

Turning to `CCCN1[C@@H]2C[C@@H](O)CC[C@@H]2C[C@H]1C(=O)OC`, in test [5], the Potency entry is “inactive”.

Turning to `C=C(CO)C1Cc2c(ccc3c2OC2COc4cc(OC)c(OC)cc4C2C3=O)O1` (stereo not drawn), the Potency in test [1] is 31.6 µM (active). Besides, the Potency entry in test [5] is “inactive”.

Take `COc1cc2c(cc1OC)[C@@H]1C(=O)c3ccc(OC)c(CC=C(C)C)c3OC1CO2` (stereo partly drawn): in test [1], the Potency was 3.16 µM (active). For the same compound, the Potency entry in test [5] and in test [3] was “inactive” in each case. Also, the call in test [4] was inactive.

As for `CCC(=O)OC1CCC2C3CCc4cc(O)ccc4C3CC[C@]12C` (stereo partly drawn), in test [5], the Potency entry is “inactive”.

`CC[C@]1(O)CC(O[C@@H]2CC(N(C)C)C(O)C(C)O2)c2c(cc3c(c2O)C(=O)c2c(O)ccc(O)c2C3=O)C1C(=O)OC` (stereo partly drawn): the Potency entry in test [1] and in test [3] was “inactive” each time. Also, the compound was classed as inactive in test [4].

Regarding `COC(=O)[C@H]1C[C@H]2CC[C@H](O)C[C@H]2N1CC1CC1`, the Potency result in test [5] is “inactive”.

`COc1cc2c(cc1OC)C1C(=O)c3c(cc4c(c3O)C=CC(C)(C)O4)OC1CO2` (stereo not drawn): the Potency in test [1] was 15.8 µM (active). Besides, the Potency result in test [5] is “inactive”.

Consider `CC(C)C(C)/C=C/C(C)C1CCC2C3=CCC4CC(=O)CC[C@@]4(C)C3CC[C@]21C` (stereo partly drawn), for which, in test [1], the Potency entry was “inactive”. The Potency in test [5] is 25.1 µM (active).

With `COc1ccc2c(c1)CN([C@H](C)[C@@H]1CC[C@@H]3[C@H]4CC[C@H]5C[C@@H](O)CC[C@@]5(C)[C@H]4CC[C@]31C)CO2`, the activity change, negative = inhibition in test [1] was 321% [at 11.4 µM]. Moreover, the Potency is 3.98 µM (active) in test [5] and 3.16 µM (active) in test [6].

Regarding `CC(C)=CCCC(C)C1CC[C@@]2(C)C3=C(CC[C@@]12C)C1(C)CCC(O)C(C)(C)C1CC3` (stereo partly drawn), the Potency in test [1] was 15.8 µM (active). Further, in test [5], the Potency result was “inactive”.

Take `CC(=O)Oc1ccc(/C=C/c2cc(OC(C)=O)cc(OC(C)=O)c2)cc1`: the Potency in test [1] is 10 µM (active). Further, the Potency entry in test [5] and in test [3] was “inactive” in each case. The compound was classed as inactive in test [4].

Take `CCC(C(=O)C(C)C(O)C(C)CCc1ccc(C)c(O)c1C(=O)O)C1OC(CC)(C2CC[C@@](O)(CC)C(C)O2)CC1C` (stereo partly drawn): the Potency entry in test [5] was “inactive”.

As to `CCCCCCCCCc1ccc(OCCOCCOCCOCCOCCOCCOCCOCCOCCO)cc1`, in test [1], the Potency was 31.6 µM (active). Besides, in test [5], the Potency entry is “inactive”.

For the compound `c1ccc(CN2CCC3(CCc4ccccc43)CC2)cc1`, the Potency result in test [1] was “inactive”. In addition, the Potency in test [6] is 0.0063 µM (active); in test [7], 2.51 µM (active).

Regarding `CCC(C)C(=O)OC1C[C@@]2(C)C(c3ccoc3)OC(=O)CC23OC2(C)OC34C(OC(=O)C(C)C)[C@]3(O)C(OC(=O)C5(C)OC5C)[C@]5(C)CC3(O)[C@](C)(C5CC(=O)OC)C14O2` (stereo partly drawn), the Potency in test [1] is 2.51 µM (active). Also, the Potency entry in test [5] and in test [3] was “inactive” throughout. Besides, the outcome in test [4] was inactive.

With `COc1ccc2[nH]c(C(=O)c3ccccc3)cc2c1`, in test [1], the Potency is 7.94 µM (active). In test [5], the Potency entry is “inactive”.
